Values without a mark were called inactive. Active and inactive are the calls of the source. Rule as the data show it, unless noted: active = inhibition above about 25%; inactive = the rest.
Tests used:
[1] = molecular target: Nuclear receptor coactivator 1 (Homo sapiens) (UniProt Q15788); assay: SRC1 coactivator transcriptional activity inhibitors, confirmation, cell-based, luminescence, quadruplicate (AID 588820;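 active = mean inhibition above 46.68%, the untreated control wells mean plus 3 SD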;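 also: 0% = DMSO wells and 100% = gossypol 36 µM treated wells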); settings: HEK293 GAL4-SRC1 luciferase reporter, at 3.6 µM, hits give high values
Sequence of Nuclear receptor coactivator 1 (Homo sapiens) (Q15788 whole entry, looked up, the tested form may be a part): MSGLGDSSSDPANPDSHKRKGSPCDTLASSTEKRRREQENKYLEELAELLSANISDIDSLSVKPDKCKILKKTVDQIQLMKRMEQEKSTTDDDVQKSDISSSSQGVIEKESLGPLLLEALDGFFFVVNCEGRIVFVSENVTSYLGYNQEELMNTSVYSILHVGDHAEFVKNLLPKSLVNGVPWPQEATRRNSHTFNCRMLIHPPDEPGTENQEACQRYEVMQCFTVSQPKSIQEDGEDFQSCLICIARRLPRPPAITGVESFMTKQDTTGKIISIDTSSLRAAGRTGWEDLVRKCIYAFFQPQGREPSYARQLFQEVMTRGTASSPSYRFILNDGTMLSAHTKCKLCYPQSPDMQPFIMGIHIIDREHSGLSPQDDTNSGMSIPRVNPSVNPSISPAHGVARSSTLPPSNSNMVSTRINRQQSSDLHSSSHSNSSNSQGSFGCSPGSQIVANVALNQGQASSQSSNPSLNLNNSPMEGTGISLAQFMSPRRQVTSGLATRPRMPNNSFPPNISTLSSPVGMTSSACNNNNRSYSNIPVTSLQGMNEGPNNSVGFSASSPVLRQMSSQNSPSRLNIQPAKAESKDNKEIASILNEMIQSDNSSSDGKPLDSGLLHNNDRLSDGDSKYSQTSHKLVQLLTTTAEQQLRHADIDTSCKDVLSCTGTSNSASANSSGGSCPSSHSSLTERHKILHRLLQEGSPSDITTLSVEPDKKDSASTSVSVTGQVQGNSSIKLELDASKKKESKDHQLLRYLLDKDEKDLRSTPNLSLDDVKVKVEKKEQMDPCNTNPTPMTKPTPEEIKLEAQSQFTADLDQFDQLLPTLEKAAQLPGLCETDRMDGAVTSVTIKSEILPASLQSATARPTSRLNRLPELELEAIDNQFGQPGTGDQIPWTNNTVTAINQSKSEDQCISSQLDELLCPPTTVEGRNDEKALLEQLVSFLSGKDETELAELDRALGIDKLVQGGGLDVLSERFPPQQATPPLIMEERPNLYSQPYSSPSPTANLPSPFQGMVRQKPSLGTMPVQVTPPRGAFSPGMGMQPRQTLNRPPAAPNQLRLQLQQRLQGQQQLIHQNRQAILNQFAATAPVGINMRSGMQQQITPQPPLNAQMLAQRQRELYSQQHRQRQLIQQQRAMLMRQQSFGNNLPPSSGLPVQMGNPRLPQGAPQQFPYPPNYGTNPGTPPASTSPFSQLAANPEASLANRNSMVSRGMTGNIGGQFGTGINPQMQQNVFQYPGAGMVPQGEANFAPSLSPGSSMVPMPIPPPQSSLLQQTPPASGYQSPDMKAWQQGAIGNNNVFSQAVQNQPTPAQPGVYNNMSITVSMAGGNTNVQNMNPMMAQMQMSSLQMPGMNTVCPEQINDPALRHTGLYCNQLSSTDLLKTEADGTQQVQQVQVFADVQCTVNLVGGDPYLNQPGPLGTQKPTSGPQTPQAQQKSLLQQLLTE

[2] = VP16 transactivation inhibitors, counter-screen for SRC1 inhibitor project, cell-based, luminescence, high throughput (AID 588824); settings: cell-based VP16 transactivation luciferase luminescence; at 3.6 µM; hits give high values

Row | Compound | inhibition [1] [%] | inhibition [2]
1 | COCCN(C(=O)C1=COCCO1)c1c(N)n(Cc2ccccc2)c(=O)[nH]c1=O | -12.3 | -15.5%
2 | Cc1nc2ccccc2c2oc(C(=O)Nc3ccc(C(C)C)cc3)cc12 | -6.16 | -1.6%
3 | CN(Cc1ccc(F)cc1)C(=O)c1cccc(S(=O)(=O)N2CCN(c3ccccc3)CC2)c1 | -0.46 | 15%
4 | CCN(C(=O)c1ccc(S(=O)(=O)N2CCC(C)CC2)cc1)C1CCS(=O)(=O)C1 (centres undefined) | -0.29 | 2.08%
5 | Cc1csc2ncnc(NCCc3ccccn3)c12 | -2.8 | 21.8%
6 | Cc1cccc(C)c1NC(=O)CNC(=O)Cc1c[nH]c2ccccc12 | -0.57 | -1.35%
7 | O=C1CC2(CCCC2)CC(=O)N1CCCCN1CCN(c2ncccn2)CC1 | 0.34 | 2.87%
8 | CCC(C(=O)OCC(=O)Nc1cc(Cl)cc(Cl)c1)c1ccccc1 (centres undefined) | -0.98 | -3.53%
9 | CCN1CCN(c2ccc(S(=O)(=O)N3CCCCC3)cc2NC(=O)c2cccc(Cl)c2)CC1 | -2.97 | -2.54%
10 | O=c1[nH]cnc2sc3c(c12)CCCCC3 | -0.67 | -2.41%
11 | CCCc1cc(=O)oc2c(C)c(O[C@@H]3O[C@H](CO)[C@@H](O)[C@H](O)[C@H]3O)ccc12 | -6.26 | -0.67%
12 | COc1ccc(CN2CCN(C(=O)CCC(=O)Nc3nnc(C(F)(F)F)s3)CC2)cc1F | -1.74 | -4.2%
13 | O=C1NC2(CCN(Cc3ccccc3)CC2)Oc2ccccc21 | -21.7 | -3.3%
14 | COc1ccc(C(=O)Nc2ccc(Cl)c(S(=O)(=O)N3CCOCC3)c2)cc1 | -18.1 | 1.15%
15 | O=C(CN1C(=O)CCC1=O)Nc1ccc(S(=O)(=O)N2CCOCC2)cc1 | -20.2 | 4.05%
16 | CCOc1cccc(/C=N/NC(=O)c2cc(C3CC3)[nH]n2)c1O | 21.5 | 21.7%

Row | Compound | inhibition [1] [%] | inhibition [2]
17 | CCOC(=O)C1=C(COC(=O)/C=C/c2ccc(OC)c(OC)c2)NC(=O)NC1C (centres undefined) | -16.4 | -2.04%
18 | CC(=O)N1CN(C2CCCC2)Cc2c1sc1c2CCCC1 | 6.63 | 14.4%
19 | COc1ccc(Cl)cc1NC(=O)CN(C)C(=O)c1ccc(COc2ccccc2)cc1 | -31.4 | -12.9%
20 | COc1ccc(CCNC(=O)[C@H](CCSC)NC(=O)N2CCn3c2nc2ccccc23)cc1OC | 1.44 | -3.22%
21 | O=c1c2ccccc2cnn1Cc1n[nH]c(=S)n1C1CC2CCC1C2 (centres undefined) | 8.04 | -8.54%
22 | CCOP(=O)(OCC)C(NC(=O)c1cccs1)c1ccccc1 (centres undefined) | -44.8 | -3.21%
23 | Cc1cc(Br)cn2c(Cc3ccsc3)c(-c3ccc(F)cc3)nc12 | 6.68 | -0.27%
24 | CN(C)S(=O)(=O)c1ccc(Cl)c(NC(=O)CN2C(=O)NC(C)(C3CC3)C2=O)c1 (centres undefined) | -2.39 | -2.88%
25 | CCCCCCn1c(NCC)nc2c1c(=O)n(C)c(=O)n2C | -1.77 | 35.5% (active)
26 | CCCCC(=O)Nc1cccn2ncnc12 | 24.7 | 14.8%
27 | O=C1Nc2cc(C(=O)NCC3CCCO3)ccc2S/C1=C/c1ccccc1F (centres undefined) | -7.31 | -5.02%
28 | COC(=O)c1cccc(NC(=O)c2ccc[n+]([O-])c2)c1 | -21.8 | 4.7%
29 | COc1cc(C(c2sc3nc(C)nn3c2O)N2CCc3ccccc3C2)cc(OC)c1OC (centres undefined) | -4.8 | -0.57%
30 | CN(C)S(=O)(=O)c1ccc(N2CCCC2)c(C(=O)OCC(=O)NC2(C#N)CCCCC2)c1 | 4.07 | -9.13%
31 | COc1cc(S(=O)(=O)NCc2ccccc2Cl)ccc1-n1cnnn1 | -9.68 | -5.92%
32 | COc1ccc(-n2nc(C(=O)NCC(=O)Nc3cc(OC)c(OC)c(OC)c3)c3ccccc3c2=O)cc1OC | -43.4 | -6.14%
